The values below come from PubChem BioAssay AID624048 (National Center for Advancing Translational Sciences (NCATS), 2012).

Results filed as inconclusive are left out. Values without a mark were called inactive. The source made the active and inactive calls. Calls follow the shape of the dose curve; as a rule, active = well fitted inhibition curve with a large enough effect; inconclusive = small, poorly fitted or top-dose-only effect; inactive = no such curve, though single readings can be large or run the other way.

Sequence of Dual specificity protein kinase CLK2 (Homo sapiens) (P49760 whole entry, looked up, canonical isoform): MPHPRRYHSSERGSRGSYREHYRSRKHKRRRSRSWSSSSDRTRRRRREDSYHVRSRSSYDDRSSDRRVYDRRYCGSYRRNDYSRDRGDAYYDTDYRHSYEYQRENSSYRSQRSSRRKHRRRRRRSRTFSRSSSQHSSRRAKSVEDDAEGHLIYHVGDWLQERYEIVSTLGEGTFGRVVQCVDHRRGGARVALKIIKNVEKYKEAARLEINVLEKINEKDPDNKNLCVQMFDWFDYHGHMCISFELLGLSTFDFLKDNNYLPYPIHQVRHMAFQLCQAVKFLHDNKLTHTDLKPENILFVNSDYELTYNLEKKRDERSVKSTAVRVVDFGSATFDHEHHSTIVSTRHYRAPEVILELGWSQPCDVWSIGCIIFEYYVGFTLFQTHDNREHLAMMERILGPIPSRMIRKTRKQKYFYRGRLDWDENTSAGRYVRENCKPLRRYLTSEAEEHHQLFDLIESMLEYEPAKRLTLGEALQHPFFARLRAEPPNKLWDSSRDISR

The test has as its target Dual specificity protein kinase CLK2 (Homo sapiens) (UniProt P49760). In words: Reaction Biology data for inhibitors of CLK2: Probe SAR. Conditions: Reaction Biology CLK2 kinase assay, 10 uM ATP; series mostly up to 10 µM; activity change, negative = inhibition: at the top concentration. The source says: Alternative splicing of pre-mRNAs plays a major role in the regulation of eukaryotic gene expression. Alternative splicing is now thought to be one of the primary reasons for the complexity of higher organisms leading to an average of three protein isoforms per gene. Aberrant splicing can lead to a number of diseases and is known to play a role in rare genetic diseases such as progeria syndrome. Hutchinson-Gilford Progeria Syndrome (HGPS) is a pediatric premature aging disease caused by a spontaneous mutation in the lamin A/C (LMNA) gene due to a single point mutation in the lamin A gene effecting 1 in 4 million people. To identify both specific splicing modulators of the lamin A gene as well as general splicing modulators, a cell-based HTS assay was developed using a minigene reporter system (AIDs, 1459 & 1487). […] This AID summarizes the characterization of lead compounds in Clk2. NIH Molecular Libraries Probe Production Centers Network [MLPCN] NIH Chemical Genomics Center [NCGC] MLPCN Grant: MH084827 Assay Submitter (PI): Tom Misteli
Compound IC50s were determined at Reaction Biology (http://www.reactionbiology.com) with ten concentration points starting at 10 uM in the assay using a 3-fold dilution series. The control compound staurosporine was also tested in the 10-dose IC50 mode with the same 3-fold serial dilution, again starting at 10 uM. All kinase reactions were performed using 10 uM ATP in the assay. 100% activity was taken from kinase reactions with DMSO alone (the vehicle used for compound stock solutions).
For `O=[N+]([O-])c1cc(Nc2nccc(-c3ccc4c(c3)OCO4)n2)cc(C(F)(F)F)c1`, the Potency was 39.8 nM (active).

In the case of `Cc1c(-c2ccnc(NCc3cccnc3)n2)sc(=O)n1C`, the Potency is 576 nM (active).

`c1cncc(CNc2ncncc2-c2ccc3c(c2)OCO3)c1`: the “activity change, negative = inhibition” value is -42.4%. As to `c1nc(NCC2CCCO2)c2cc(-c3ccc4c(c3)OCO4)ccc2n1` (stereo unspecified), the Potency is 358 nM (active). Regarding `c1cncc(CNc2nccc(-c3ccc4[nH]ncc4c3)n2)c1`, the Potency is 462 nM (active). For the molecule `Clc1ccc(CNc2nccc(-c3ccc4[nH]ncc4c3)n2)cc1Cl`, the Potency was 190 nM (active). For the molecule `c1cncc(CNc2nccc(-c3ccc4c(c3)OCO4)n2)c1`, the Potency is 59.8 nM (active). With `COc1ccc(-c2ccnc(NCc3ccc(Cl)c(Cl)c3)n2)cc1OC`, the “activity change, negative = inhibition” value is -20.3%. In the case of `Clc1ccc(Nc2nccc(-c3ccc4c(c3)OCO4)n2)cc1`, the “activity change, negative = inhibition” value is -45%. Turning to `Clc1cc(Cl)cc(CNc2nccc(-c3ccc4c(c3)OCO4)n2)c1`, the Potency was 23.4 nM (active). Take `Clc1ccc(CNc2nccc(-c3ccc4cn[nH]c4c3)n2)cc1Cl`: the Potency was 429 nM (active). The same measure, in the same setting: the value for `Clc1cc(Cl)cc(CNc2ncncc2-c2ccc3c(c2)OCO3)c1` was 231 nM (active).

Regarding `Clc1ccc(CNc2ccnc(-c3ccc4c(c3)OCO4)n2)cc1Cl`, the “activity change, negative = inhibition” value was -27.8%. With `c1cc(-c2ccc3c(c2)OCO3)nc(Nc2ccc3c(c2)OCO3)n1`, the Potency is 259 nM (active). `Cc1nc(CN(C)c2ncnc3ccc(-c4ccc5c(c4)OCO5)cc23)cs1`: the Potency is 44.8 nM (active). Turning to `COc1ccc(-c2ccnc(NCc3ccc(Cl)c(Cl)c3)n2)cc1`, the Potency was 409 nM (active).

For `Cc1nc(CNc2ncnc3ccc(-c4ccc5c(c4)OCO5)cc23)cs1`, the Potency was 187 nM (active). With `Brc1ccc(CNc2nccc(-c3ccc4c(c3)OCO4)n2)cc1Br`, the Potency was 29.6 nM (active).

With `Cc1c(-c2ccnc(NCc3ccc(Cl)cc3)n2)sc(=O)n1C`, the Potency was 700 nM (active). Turning to `c1cncc(CNc2ccnc(-c3ccc4cn[nH]c4c3)n2)c1`, the Potency is 1900 nM (active). Turning to `Brc1cc(Br)cc(CNc2nccc(-c3ccc4c(c3)OCO4)n2)c1`, the Potency is 41.4 nM (active). Same read-out and setting: the value for `Clc1ccc(CNc2ncncc2-c2ccc3c(c2)OCO3)cc1Cl` was 1560 nM (active); that for `c1cncc(CNc2ccnc(-c3ccc4[nH]ncc4c3)n2)c1` was 665 nM (active). In the case of `FC(F)(F)c1cc(Br)cc(Nc2nccc(-c3ccc4c(c3)OCO4)n2)c1`, the Potency is 344 nM (active). Turning to `Clc1ccc(CNc2nccc(-c3ccc4c(c3)OCO4)n2)cc1Cl`, the Potency was 20.4 nM (active). As for `COc1cccc(-c2ccnc(NCc3ccc(Cl)c(Cl)c3)n2)c1`, the “activity change, negative = inhibition” value is -45.2%. For the molecule `COc1ccc(-c2ccnc(NCc3ccc(Cl)cc3)n2)cc1`, the Potency is 1090 nM (active). For `FC(F)(F)c1cccc(Nc2nccc(-c3ccc4c(c3)OCO4)n2)c1`, the Potency was 52.1 nM (active). With `Cc1nc(CN(C)c2ncnc3ccc(-c4ccc5[nH]ncc5c4)cc23)cs1`, the Potency was 160 nM (active). As to `COc1cccc(-c2ccnc(NCc3ccc(Cl)cc3)n2)c1`, the “activity change, negative = inhibition” value was -39.2%. Regarding `Clc1ccc(CNc2nccc(-c3ccc4c(c3)OCCO4)n2)cc1Cl`, the Potency is 39.1 nM (active).
